VHR inh color: inhibitors of human VHR1 phosphatase (DUSP3); P51452; AID 1992; 50,000 compounds, 0.7% hits; inhibition, % at 20 µM; recombinant VHR phosphatase, colorimetric substrate read-out; in the data active means inhibition above about 60%
Target sequence (P51452 whole entry, looked up): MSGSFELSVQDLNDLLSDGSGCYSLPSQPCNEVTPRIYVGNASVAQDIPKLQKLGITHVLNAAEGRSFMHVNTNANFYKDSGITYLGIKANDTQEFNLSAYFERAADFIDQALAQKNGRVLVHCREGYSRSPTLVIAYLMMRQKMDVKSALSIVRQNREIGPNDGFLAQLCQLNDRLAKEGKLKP
Of the large screens only hits and unclear results are named; the others gave an inactive call. The entries come from a sample that favours hits as a whole.

CCCOC(=O)c1c(N)sc2c1CCC2	none
O=C1C=C(NCCc2c[nH]c3ccccc23)CC(c2ccccc2)C1 (stereo unspecified)	none
Fc1ccc(OCCOc2ncnc3ccccc23)cc1	none
Cc1ccc(OCC(=O)Nc2cc([N+](=O)[O-])ccc2C)c(C(C)(C)C)c1	none
CCOc1cc(/C=N/n2cnnc2)ccc1OS(=O)(=O)c1ccccc1	none
Cc1ccc(C)n1-c1ccc(Cl)c(C(=O)O)c1	none
Cc1cc(/C=C2/SC(=O)NC2=O)c(C)n1-c1cccc(Cl)c1	none
O=C(Nc1ccc([N+](=O)[O-])cn1)C1CC1c1ccccc1 (stereo unspecified)	none
CC(=O)OC1(C(=O)O)C2CC3CC(C2)CC1C3 (stereo unspecified)	none
O=C1NC(=S)N(c2ccc(F)cc2)C(=O)/C1=C/c1ccc(Br)o1	VHR inh color 94
CCOC(=O)C1=C(C)N=C2SCCN2C1c1ccccc1 (stereo unspecified)	none
CCC(=O)N1c2ccccc2NC2=C(C(=O)CC(c3ccccc3)C2)C1c1cccc(Br)c1 (stereo unspecified)	none
CC(=O)Oc1cccc(C(=O)Nc2cccc(C(=O)c3cccc(C)c3C)c2)c1	none
Cc1ccc(-n2ncnc2-c2ccc(Br)cc2)cc1Cl	none
O=S(=O)(NCCOc1ccccc1F)c1ccccc1	none
CCOC(=O)/C(N=Nc1cc(C)ccc1OC)=C(/C)O	none
FC(F)(F)COc1nc(N2CCNCC2)nc(N(c2ccccc2)c2ccccc2)n1	none
O=[N+]([O-])c1ccc(-c2ccc(C(=S)N3CCCCC3)o2)cc1	none
NS(=O)(=O)c1ccc(NC(=O)c2ccc([N+](=O)[O-])o2)cc1	none
CCOC(=O)c1c(N)sc(C)c1-c1ccc(CC(C)C)cc1	VHR inh color 64
O=C1c2cccc3c(N4CCNCC4)ccc(c23)C(=O)N1c1ccc(Cl)cc1	none
COc1ccc(N2C(=O)c3cccc4c(N5CCNCC5)ccc(c34)C2=O)cc1	none
CCOc1cc(C(=S)N2CCOCC2)ccc1OCc1ccccc1	none
Cc1ccc(-c2ccccc2)n1-c1ccc(C(=O)O)cc1	none
Cc1cc(Br)ccc1N1C(=O)/C(=C/c2cccs2)C(=O)NC1=S	VHR inh color 102
O=C(COc1ccc(Cl)cc1Cl)Nc1ccc(F)c(Cl)c1	none
CCOC(=O)c1c(C)nn(Cc2ccccc2)c1N	none
C=CCN1C(=O)/C(=C\c2ccc(-c3ccc([N+](=O)[O-])cc3)o2)C(=O)NC1=S	VHR inh color 62
O=C(Cc1cccs1)Nc1cccc2c1C(=O)N(c1ccccc1)C2=O	none
CC(=O)c1ccc(NC(=O)c2ccc(-c3ccc(Cl)cc3Cl)o2)cc1	none
O=C(O)C(Cc1ccccc1)NC(=S)Nc1ccccc1 (stereo unspecified)	VHR inh color 99
CCOC(=O)c1c(NC(=O)c2ccc(OC)cc2)sc(C(C)=O)c1C	none
COc1cc(C(=O)O)c(-n2c(C)ccc2C)cc1OC	none
CCOc1cc(/C=N/n2cnnc2)ccc1OCc1cccc2ccccc12	VHR inh color 112
CC(=O)c1cccc(NC(=O)c2cccc(OCc3ccccc3)c2)c1	VHR inh color 112
CCOC(=O)C1CCN(C(=O)c2ccccc2Br)CC1	none
O=[N+]([O-])c1ccc(-c2ccc(C(=S)N3CCOCC3)o2)cc1	none
C#CCSc1nc(C)cc(C)c1C#N	none
O=c1[nH]c(=O)n(-c2ccccc2Cl)c(O)c1C=C1C=CC=N1	none
COc1cc(C2NC(=O)NC(C)=C2C(=O)OCCOC(C)C)ccc1OCc1ccccc1 (stereo unspecified)	none
COc1cccc(CN2CCN(Cc3cccc([N+](=O)[O-])c3)CC2)c1	none
COc1ccc(/C=C2\C(=O)NC(=O)N(c3ccc(Br)c(C)c3)C2=O)c(OC)c1	none
COc1ccc(C(=O)O/N=C(\N)Cc2ccc(Cl)cc2Cl)cc1	none
O=C1NC(=S)N/C1=C/c1ccc(-c2cccc(Cl)c2Cl)o1	none
Cc1ccc(/C=C/C(=O)N2CCN(c3ccc(Cl)cc3)CC2)cc1	none
O=C1NC(=S)N(c2ccc(Br)cc2)C(=O)/C1=C/c1ccc(-c2ccccc2C(=O)O)o1	none
O=C1C=CC(=O)N1c1ccccc1N1C(=O)C=CC1=O	VHR inh color 84
O=C(Cn1cc(C=C2C(=O)NC(=S)NC2=O)c2ccccc21)Nc1ccccc1	none
Cc1ccc(C)n1-c1ccc(OCC(=O)O)cc1	none
CCOc1ccccc1NC(=O)c1c(N)sc2c1CCCCC2	VHR inh color 75
CC(=O)c1cccc(NC(=O)c2ccc(-c3ccc(Cl)cc3Cl)o2)c1	VHR inh color 109
C=C(CC(Cc1ccccc1)C(=O)O)c1ccccc1 (stereo unspecified)	VHR inh color 97
CCOC(=O)C(=CC(=CN(C)C)C=C(C(=O)OCC)C(=O)OCC)C(=O)OCC	none
O=C1NC(=S)NC(=O)C1=Cc1ccc(OCc2ccc3ccccc3c2)c(Br)c1	none
CCCC(C)NS(=O)(=O)c1ccc(Cl)cc1 (stereo unspecified)	none
CC(C)C1=NN2C(=N)/C(=C/c3cc(Cl)ccc3OCc3ccccc3)C(=O)N=C2S1	none
Cc1ccc(OCC(=O)Nc2ccc(S(=O)(=O)Nc3onc(C)c3C)cc2)c(C)c1	none
CCC(C)C(NC(=S)Nc1ccccc1)C(=O)O (stereo unspecified)	VHR inh color 98
C=CCN1C(=O)/C(=C\c2ccc(-c3ccc(Br)cc3)o2)C(=O)NC1=S	none
O=c1c2ccccc2nc(/C=C/c2c[nH]c3ccccc23)n1-c1cccc([N+](=O)[O-])c1	none
